# Measurements taken from the supplement of paper PMC6555819.
# What was measured:
# Assay in all cases: PBM binding z-score (relative to random genomic background probes); higher = stronger binding; sequences stand for … in GC…GCGATTGACAGCGTAGAATGAAGG
# [1] = test system: RARb homodimer (NR concentration 270 nM)
# How it was run: (§1)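 Regression normalization was applied to scanned fluorescence from custom Agilent 4×180K protein-binding microarrays. Before scanning, arrays were incubated 1 h with ligand-free nuclear receptor dimers, and binding was detected with antibodies against each partner (one per run). Binding z-scores use the random background probes as reference.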
# [2] = test system: RARg:RXRa (NR concentration 270 nM, RXRa partner concentration 90 nM)
# How it was run: as §1
# [3] = test system: RARg homodimer (NR concentration 270 nM)
# How it was run: as §1
# [4] = test system: RXRa DBDmut IVT, anti-RXR (DBD mutation: RXRa K156A/R161A, NR concentration 90 nM)
# How it was run: as §1
# [5] = test system: RXRa homodimer (NR concentration 180 nM)
# How it was run: as §1
# [6] = test system: THRa:RXRa (NR concentration 90 nM, RXRa partner concentration 90 nM)
# How it was run: as §1
# [7] = test system: THRa homodimer (NR concentration 90 nM)
# How it was run: as §1
# [8] = test system: VDR homodimer (NR concentration 270 nM)
# How it was run: as §1
Sequence,PBM binding z-score [1],PBM binding z-score [2],PBM binding z-score [3],PBM binding z-score [4],PBM binding z-score [5],PBM binding z-score [6],PBM binding z-score [7],PBM binding z-score [8]
CCTAGAAGGCCAATCTGGGTCACTCAAGGCTTGA,2.78,1.98,2.37,0.567,1.55,4.27,0.262,0.0868
TTACCAAGGTAAGCTGAGGTCGTTGATCCAACTC,0.571,0.164,-0.00347,0.278,0.962,4.33,1.61,1.65
CGAACTAGGTCAGAACAGGACAGCGAAGGATGAT,2.08,2.39,3.18,0.432,1.39,3.82,0.236,-0.0467
CCTCGGAGGACAACAGAAGGTCAGAGCTGCCAGA,3.55,3.3,3.27,0.274,1.54,2.36,0.481,0.506
TCATATAGGTAAATGCGAGGTGAAAGTCCGATCT,1.05,0.929,0.538,1.89,1.18,2.78,1.54,0.605
ATCGAAAGGTCGACGTGAGTATAGAGAAAGGGAA,2.07,3.93,3.91,1.34,3.94,1.79,-0.87,0.464
TTACCAAGGTGAAGGCCGTTGATCCCTCTGTAGA,0.648,0.161,0.236,-0.411,0.286,1.57,0.252,-0.421
TCTTGTAGATCAAGCAGATTAAGAAAGCCTGAGT,-0.625,-0.157,-0.298,0.446,0.2,-0.439,-0.521,-0.466
CCTACTGGGCCATCAGGTCACTGATATCAACGTT,2.82,2.28,2.5,-0.0787,1.54,3.34,3.44,0.813
ATATGTAGGTTACCTCCGGGTCATTCAGGCTATG,3.04,4.19,2.43,0.792,3.8,3.78,2.66,2.02
TCTCGGAGGCCACGAAGGTCAGAGCTTTCCAGAG,3.74,3.08,3.36,0.442,1.88,2.12,-0.105,0.706
CAAACTGGGTCACAGAGGTCAAAGTCCGTGCGTA,5.5,7.14,7.26,3.26,7.99,4.4,2.19,5.91
TAGACTAGGTCATTCAGGGGCCAGTATAGAAAGC,3.07,5.47,4.47,1.33,2.82,3.29,0.816,1.63
GCTTGTAGATCAAGGTTAAGACAGACTAAGCTAA,0.562,0.461,0.497,-0.0408,0.989,1.27,-0.0509,0.0668
TCAGAGAGGTGAAGGTAACTCAGGTACGCAGTCG,1.34,1.54,1.36,1.31,1.85,2.04,0.401,0.316
ACACACAGGTGAGTGAAGGTAACTCAGCTGGACG,-0.00486,0.394,0.59,-0.0875,0.549,1.57,-0.409,-0.0907
TCGAGTAGGTTAGTCGGGGAATTCAGCCAACATA,0.122,-0.408,-0.41,0.0963,-0.255,0.163,-0.3,-0.495
CGGACTGGGGCATAAGGTTACCATAAGCCAGCCC,1.94,1.83,1.21,-0.836,1.29,2.18,1.39,-0.454
ATATGTAGGTTACTTCCGGGTCATTCAGGCTATG,3.02,3.9,2.02,1.23,3.02,3.91,2.57,2.58
TGATTGAGGTTAAAGATCAGGGAACGTGGCGTCG,1.01,2.5,1.35,0.759,3.67,2.57,0.317,0.679
ACTATTAGTTGAGACGAGGGCAATCGATAGGTTG,0.955,0.898,0.973,0.801,0.517,2.22,-0.15,1.06
TAGCCTAGGTCAGATCGGGCCAGTAAACGCTATA,1.72,2.66,3.21,-0.396,1.32,3.89,-0.219,-0.568
TAGCCTAGGTCATTGAGGGGCCAGTATAGAAAGC,2.97,5.82,4.34,1.59,2.82,3.05,0.714,1.16

Sequence,PBM binding z-score [1],PBM binding z-score [2],PBM binding z-score [3],PBM binding z-score [4],PBM binding z-score [5],PBM binding z-score [6],PBM binding z-score [7],PBM binding z-score [8]
CGTCCAAGGTCCAGGTCAGTGAAAGAGACTCGAA,2.38,1.4,1.92,0.467,0.732,2.22,1.67,0.482
CGTGCAAGGTCAATGCTAGGTCAGTGAAAGCATT,4.95,7.96,7.27,3.39,5.44,4.64,2.44,2.89
CGTCCAAGGTCAGCAGGTCATTGAAAGCGACGTG,5.08,6.83,6.69,2.59,6.04,4.26,2.98,2.36
TCTATTAGTTGATTAGGGCAACCGTAACAGCGGA,0.955,0.567,0.671,1.16,0.558,0.75,0.547,0.281
CCTACTGGGCCACGAAAGGTCATTGACTCAGTGA,4.8,4.9,4.53,0.581,4.92,3.77,0.711,2.15
ATATGTAGGTTAGCTGGGGTCTTTCAGACTAGGC,0.902,0.713,0.709,0.448,0.914,3.67,0.871,0.329
CGTCCAAGGTCAGCACGTCAGTGAAAGCGACGTG,4,5.13,5.75,2.51,3.83,3.43,1.9,0.904
CGTCCAAGGTCAAGGTCAGGGAAAGAGACTCGAA,5.45,7.09,7.87,3.81,7.17,4.53,3.82,3.37
TTACCAAGGTGAGCTGAGGTCTTTGATCCAACTC,0.568,0.335,0.384,-0.584,0.322,4.17,0.8,-0.646
TCGAGTAGGTTAGGGGCATCCAGAATGGCGTCGA,1.01,0.269,0.268,0.271,0.71,1.05,0.256,0.462
TAGCCTAGGCCATGCGGGCCAGTATAGTGTCGGC,-0.484,-0.409,-0.0767,-1.68,-0.471,-0.614,-1.02,-1.02
ATCTCCAGGTAAAGTTCAGTGAAAGATCGATAGA,2.77,2.26,2.51,1.38,1.52,1.73,0.709,1.92
CCGAGTAGGTTATGGGGCATTCTGGCAACGGTGA,1.05,0.374,0.468,0.11,0.554,0.0308,0.157,0.195
CCTTACGGGTCACGAGCTTATAGCACGACGAGCG,3.08,5.67,5.35,1.94,6.23,3.07,0.145,0.809
CAAACTAGGTCATAGGTCAAAGTCGAGCCAACCA,4.27,6.56,5.38,2.31,7.49,4.11,1.44,1.92
TATACAGGGTCAGAGGCCAGAGTACGAATGTCGA,3.01,4.21,4.27,1.39,4.32,2.74,0.817,2.2
ATCGAAAGGTCGAAGAGGTGAGTATACACCGTTT,2.74,4.11,4.08,0.936,4.41,2.73,-0.077,0.745
ACTCAAAGTTCATCTAGGTAACGTAAGATATGCT,4.25,5.51,6.3,4.87,4.62,3.37,0.619,5.89
CCTGCTAGGTCATGGTCGGCTAATCTACAGTATG,2.46,3.92,4.63,1.75,2.82,3.01,1.29,0.379
ATCTCTAGGTAACCAACTTCAGTGAATGCCGAAC,0.171,0.209,0.26,0.264,0.158,0.65,0.878,0.195
TGAATGAGGTTATAAGGTCAGGGAACGTTGCAAA,4,5.81,4.21,1.11,5.44,4.24,3.73,1.88
ATACCAAGGTGATCGTGAGGTTGTTGATACTAAC,0.567,0.576,0.356,0.169,0.593,1.89,0.949,0.36
ACAGACAGGTGATGAAGGTAACCCAGGCTATCAT,0.672,0.398,0.392,-0.925,0.473,0.892,0.124,-0.253

Sequence,PBM binding z-score [1],PBM binding z-score [2],PBM binding z-score [3],PBM binding z-score [4],PBM binding z-score [5],PBM binding z-score [6],PBM binding z-score [7],PBM binding z-score [8]
GGAACGAGGGCAAACTTGATAGCATCTGTCGACG,1.03,1.52,1.62,3.1,1.17,1.09,-0.309,1.61
TCGATTAGTTGATTAGGGCAACCGAAACAGCGGA,0.521,0.102,0.329,0.535,0.0192,0.565,0.154,-0.306
CGTCCAAGGTCAGGGTCAGTGAAAGAGACTCGAA,4.57,5.67,6.48,2.75,5.14,3.9,2.66,2.19
AGTCAAAGTTCACTAGGTAACGAAAGATTCAGCT,3.45,4.86,5.55,3.95,3.92,1.85,0.1,3.69
GCTTACGGCTCAAAGGTTATAGCATGAATAGAAT,1.05,1.29,0.586,0.213,1.93,1.21,-0.314,-0.204
AGAACGAGGGCAATTAGTTGATAGCACGGGTGGC,1.14,1.37,1.89,2.01,0.935,0.962,-0.172,1.41
CTACCAAGGGGAACAAGGTCGTTGATTACTATTC,1.09,0.406,0.334,0.885,0.759,1.76,1,2
TCGAATAGGTTAGGGGCATTCAGAATGGCGTCGA,1.08,0.753,0.9,1.19,1.15,0.948,0.436,0.995
ATATGTAGGTTAAGAGTCATTCAGGTTGGTTCGC,1.26,1.23,1.13,0.882,1.53,1.24,0.283,1.24
AGTTAAAGTTCAGGACGAGGTAACGTAAAGCACG,3.04,4.5,4.39,3.27,2.72,3.85,1.96,2.43
CATACAGGTTCAGCTAGGCCAGAGTAGGGACGGC,0.871,1.01,1.03,2.89,1.41,1.05,0.0311,2.65
TCTAGTAGGTTAGGGGCATTCAGAATGGCGTCGA,1.31,0.656,0.586,1.42,0.98,1.03,0.797,1.39
ATATGTAGGTTAAGGGTCCTTCAGGTTGGTTCGC,1.37,1.03,1.09,0.575,1.59,1.15,0.749,1.01
CAAACTTGGTCACGAAAGGTCAAAGTCGAATGAC,4.71,6.15,6.2,1.4,7.01,4.07,0.947,3.11
TCTGCTAGGTCAGTCGGTCAGCTAACGAGCTGCC,3.32,3.52,4.64,0.278,1.08,1.17,0.0132,-1.13
CGTCCAAGGTAATAGGAGGTCAGTGAAGACAGAT,2.88,2.11,2.21,0.17,1.8,3.94,1.27,1.2
TAGCCTAAGTCATTGGGCCAGTATAGTACGCATC,-0.447,0.191,0.0194,-0.879,0.156,-0.214,-0.958,-0.312
TCTAGTTGGTCAAAGGACACACACTCGAAATGCG,1.99,1.75,2.29,1.09,1.12,1.59,1.14,0.435
ATATGTTGGTTACATCCGGGTCATTCAGGCTATG,2.54,1.79,1.29,0.674,2.18,3.16,2.45,2.26
TCGAGTAGATTAGGGGCATTCAGAATGGCGTCGA,0.0337,-0.202,-0.446,0.574,0.16,0.515,-0.591,0.687
CCAGCTAGGTCAATGGTCAGCTAAAGCAGCTCGC,2.83,3.55,4.15,1.51,2.04,2.1,0.209,0.021
GTACCAAGGTGAACAGGTCGTTGATGAGTAGGCG,1.76,1.95,1.02,-0.221,1.67,2.22,0.534,0.0817
